Source: PubChem BioAssay
Gal4-VP16 FLuc: inhibits Gal4-VP16 luciferase reporter, ROR gamma counter-screen | 310,000 compounds, 3.5% hits | Potency, µM (top dose mostly 53.6 µM), without a hit: at the highest dose activity, negative = inhibition, most hits filed as inhibitors | Drosophila S2 Gal4-VP16 UAS-luciferase, luminescence, 20 h;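 note: Gal4-VP16 expression switched on by copper sulfate through the metallothionein promoter; nearly all actives have a fitted effect of over 50% in size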
ELG1 repair inh: inhibitors of ELG1-dependent DNA repair in HEK293T cells. HEK293T ELG1-luciferase reporter, luminescence, 16 h; DNA damage induced by 5-fluorouridine. 330,000 compounds, 2.3% hits. Potency, µM (series often up to 46.1 µM), for the others: at the top dose activity change, negative = inhibition, most hits filed as inhibitors. AID 504467; note: nearly all actives have a fitted effect of over 55% in size
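Overnight (16 hr) co-exposure of 2,000 cells/well to 5-fluorouridine and compound at 37 °C preceded detection. Luciferase was quantified via ONE-Glo luminescence; loss of signal denotes inhibition.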
ALOX12 inh: blocks human arachidonate 12S-lipoxygenase | P18054 | purified 12hLO, xylenol orange hydroperoxide absorbance | Potency, µM (series often up to 108 µM), for inactives: top-dose activity change, negative = inhibition, actives largely listed as inhibitors | 580,000 compounds, 1.1% hits | AID 1671190
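Purified human 12hLO at 150 nM in 25 mM Hepes, 0.01% Triton X-100, pH 7.0, preincubated 15 min at room temperature with compound. Reaction started with 40 uM arachidonic acid, 30 min at room temperature. Hydroperoxide measured by Fe-xylenol orange, 573/405 nm absorbance ratio.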
RORg inh: inhibitors of mouse ROR gamma transcriptional activity. P51450. Drosophila S2 Gal4-RORgamma UAS-luciferase reporter, 20 h. Potency, µM (series often up to 53.6 µM), for the others: at the top dose activity change, negative = inhibition, usual class: inhibitors. 310,000 compounds, 5.4% hits. AID 2551; note: nearly all actives have a fitted effect of over 60% in size
Target sequence (P51450 whole entry, looked up, the tested form may be a part): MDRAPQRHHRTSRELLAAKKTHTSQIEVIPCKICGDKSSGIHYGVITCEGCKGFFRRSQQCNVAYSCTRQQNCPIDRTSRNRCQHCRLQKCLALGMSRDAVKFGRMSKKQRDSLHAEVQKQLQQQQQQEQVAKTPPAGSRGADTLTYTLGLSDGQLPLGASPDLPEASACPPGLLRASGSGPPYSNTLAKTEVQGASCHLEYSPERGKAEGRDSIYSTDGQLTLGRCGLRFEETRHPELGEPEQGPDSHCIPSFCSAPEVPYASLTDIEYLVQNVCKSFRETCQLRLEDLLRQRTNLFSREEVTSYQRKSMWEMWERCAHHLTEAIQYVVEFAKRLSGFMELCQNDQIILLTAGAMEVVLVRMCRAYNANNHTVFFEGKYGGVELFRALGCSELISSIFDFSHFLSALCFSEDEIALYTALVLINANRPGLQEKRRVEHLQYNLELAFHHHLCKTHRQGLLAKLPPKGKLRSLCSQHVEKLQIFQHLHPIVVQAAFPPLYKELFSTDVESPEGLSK
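Drosophila S2 cells stably expressing Gal4-DBD/mouse RORγ fusion under metallothionein promoter plus UAS-luciferase; compound 1 h, then 700 uM CuSO4 induction for 20 h at ambient temperature; inhibition read as reduced luminescence.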
TDP1 cell CPT: growth inhibition of DT40 Tdp1-/-;hTDP1 cells with camptothecin (screen for TDP1 inhibitors) | chicken DT40 Tdp1-/-;hTDP1 cells + 20 nM CPT, ATP luminescence, 48 h | Potency, µM (top dose mostly 46.2 µM), for inactives: top-dose activity change, negative = growth inhibition, hits mostly inhibitors | 420,000 compounds, 12% hits | AID 686979; note: nearly all actives have a fitted effect of over 55% in size
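Cell growth measured by CellTiter-Glo luminescence after a minimum 48 h, 37 C compound exposure with 20 nM CPT in Tdp1-knockout DT40 cells stably expressing hTDP1, seeded 400/well; qHTS titration format.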
DT40 TDP1 no CPT: qHTS for Inhibitors of human tyrosyl-DNA phosphodiesterase 1 (TDP1): qHTS in cells in absence of CPT | Potency, µM (doses to about 46.2 µM), inactives show at the highest dose activity change, negative = growth inhibition, hits mostly inhibitors | DT40 Tdp1-/- hTDP1 cells, no CPT, ATP luminescence, 48 h | 420,000 compounds, 15% hits | AID 686978, 2013; note: nearly all actives have a fitted effect of over 55% in size
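No-CPT arm: Tdp1-/-;hTDP1 DT40 cells (400/well) plus compounds, incubated ≥48 hr at 37 °C. Readout CellTiter-Glo luminescence.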
The depositor's hits bear a star; ? = inconclusive; . = not tested or not shown; [ ] = dose if it differs, or a comment. An excerpt weighted towards active compounds, which were near 15% of everything screened. Calls come from the whole dose curve; as a rule, active = well fitted curve in the direction sought with a large enough effect; inconclusive = small, poorly fitted or top-dose-only effect, or another doubt; inactive = no such curve, though single readings can be large; an effect the other way counts as inactive or inconclusive. % is set by controls: 0 for no effect and ±100 for the full control effect; potency is the fitted concentration of half-maximal effect.

SMILES	Gal4-VP16 FLuc	ELG1 repair inh	ALOX12 inh	RORg inh	TDP1 cell CPT	DT40 TDP1 no CPT
S=c1[nH]nc(-c2ccc(Br)o2)n1Cc1ccccc1	13µM*	?	1.6µM*	6.3µM*	?	21µM*
CC(C)C(NC(=O)c1ccccn1)C(=O)O (configuration not stated)	.	.	8%	.	.	.
Cc1[nH]c2ccccc2c1C(=O)C(=O)N(C)Cc1ccc(C(=O)NC2CC2)cc1	.	.	14%	.	.	.
CCc1ccc(CNC(=O)c2ccccc2SC)s1	.	.	-20%	.	.	.
Cc1cc(O)c(NC(=S)NC(=O)c2ccc(-c3ccc(Cl)cc3)o2)cc1C	5µM*	-29%	?	3.2µM*	?	21µM*
O=C(NCc1ccc2c(c1)OCO2)C1CN(c2ccc(F)cc2)C(=O)N1 (configuration not stated)	.	.	54%	.	.	.
NC(=O)C1CCCN(Cc2ccc(-c3cnc4c(OCc5ccccc5)nccn34)cc2)C1 (configuration not stated)	.	.	-5%	.	.	.
C#CC[N+](C)(C)CCCCCCCC	-1%	9%	-2%	6%[10 µM]	?	?
COc1ccc(OCC(O)CNCc2ccco2)cc1 (configuration not stated)	-6%	1%	6%	0%	1%	1%
N/C(=N\OC(=O)c1ccc(Cl)cc1Cl)c1ccncc1	24%	?	?	-12%	-14%	2%
CCO/C(C)=C1\C(=O)N(CC)c2ccccc21	-10%	0%	-7%	1%	?	?
CC1(c2ccccc2)CCCN(C(=O)c2cnc(-c3cccnc3)nc2)C1 (configuration not stated)	.	.	-6%	.	.	.
Cc1ccc(OCC(=O)NC(=S)Nc2ccc(Br)c(C)n2)cc1	-11%	?	17%	2.5µM*	-14%	-8%
CCOc1ccc(Cn2c(CNS(=O)(=O)c3ccc(CC)cc3)nc3cccnc32)cc1	.	.	-23%	.	?	?
Cc1ccc(C2Cn3nnc(C(=O)N4CCC(C(=O)Nc5ccc(F)c(F)c5)CC4)c3CO2)cc1 (configuration not stated)	.	.	-10%	.	.	.
CNS(=O)(=O)c1ccc(Oc2ccc(S(=O)(=O)NC)cc2)cc1	?	?	156%	-31%	15µM*	?
Cc1c(Cl)cccc1NC(=O)Nc1nnc(N(C)C2CCCCC2)s1	.	.	?	.	15µM*	16µM*
COC(=O)c1c(N)c2ccccc2[nH]c1=O	-2%	-2%	-11%	0%	-6%	-7%
Cn1c(=O)n(CCCc2ccccc2)c(=O)c2c1nc1n2CCN1c1ccccc1	.	.	-18%	.	7.3µM*	6.5µM*
Cc1noc(C)c1S(=O)(=O)N1CCC(C(=O)N2CCN(c3ccccc3Cl)CC2)CC1	-8%	?	26%	1%	?	21µM*
COc1cccc(C2=NS(=O)(=O)N(C)C(C(=O)NC3CCCC3)=C2)c1	.	.	-23%	.	.	.
COc1cc(OC)cc(C(=O)Nc2cc(NC(=O)c3ccco3)ccc2OC)c1	2%	21µM*	-11%	10%	23µM*	18µM*
COCCOC(=O)C1=C(C)N=C2SC=C(CC(=O)N3CCCCC3C)N2C1c1ccccc1 (configuration not stated)	.	.	51%	.	.	.
CCOC(=O)c1cccc(NC(=O)c2ccc3c(c2)nnn3C2CCCC2)c1	.	.	-5%	.	?	?
CN(C)S(=O)(=O)c1cccc(NC(=S)N/N=C/C(c2ccccc2)c2ccccc2)c1	5µM*	13%	?	3.5µM*	?	13µM*
SMILES	Gal4-VP16 FLuc	ELG1 repair inh	ALOX12 inh	RORg inh	TDP1 cell CPT	DT40 TDP1 no CPT
Cc1ccc(Cn2cc(S(=O)(=O)c3ccc(Cl)cc3)c(=O)c3cc(F)ccc32)cc1	-9%	-1%	-3%	13%	-28%	7.3µM*
Cc1c(CCC(=O)N2CCC(C(=O)O)(c3ccccc3)CC2)c(=O)oc2cc3oc4c(c3cc12)CCCC4	?	32%	0%	1.1µM*	1%	-13%
O=C(COc1ccc(Br)cc1CNC1CCCC1)Nc1ccccc1	-16%	-8%	3%	?	?	18µM*
Cc1c(C)n(Cc2ccccc2)c2ncnc(N)c12	-22%	16µM*	-3%	?	15µM*	23µM*
O=C(Nc1nc(-c2ccncc2)cs1)c1ccco1	4%	?	0%	0%[10 µM]	?	11µM*
CCOC(=O)C1=C(O)c2ccccc2C(=O)/C1=C\c1ccc(C)cc1	?	?	10µM*	?	5.8µM*	5.8µM*
CCCN(CCC)c1nc(-c2ccccc2O)nc2ccccc12	.	.	-9%	.	.	.
Cc1cc(OCC(=O)N(Cc2ccco2)C2CCS(=O)(=O)C2)cc(C)c1Cl (configuration not stated)	-7%	-5%	?	30%	-27%	?
CNC(=O)NC(=O)CN(C)c1ccc(I)cc1	.	.	-19%	.	.	.
CCCN(CCC)C(=O)/C=C/c1cccc([N+](=O)[O-])c1	1%	-2%	0%	-1%	?	?
CCC(CNC(=O)c1ccc(C(=O)OC)cc1)c1ccccc1 (configuration not stated)	.	.	-69%	.	.	.
COc1ccc(C(=O)N2CCC(N3C(=O)C(OC)C34CCOCC4)CC2)c(OC)n1 (configuration not stated)	.	.	0%	.	.	.
Cc1cc(C)n2nc(SCC(=O)c3cc(C)n(-c4cc(C)on4)c3C)nc2n1	4µM*	?	-25%	-5%	10µM*	10µM*
COc1ccc(CNC(=O)c2cc(S(=O)(=O)N3CCCCC3)ccc2Cl)cc1OC	.	6.5µM*	-7%	.	?	18µM*
COc1ccccc1C#Cc1ccc2c(=O)c3ccccc3n(C)c2c1	3%	?	-3%	?	?	?
O=C1CN(C(=O)c2cccc(C(F)(F)F)c2)CC(OCc2cccnc2)CN1CC1CCOCC1 (configuration not stated)	.	.	32%	.	.	.
O=C1C=C(N2CCOCC2)c2ccccc2C1=O	3.2µM*	?	-25%	4µM*	2.6µM*	2.3µM*
CCc1cc2c(=O)c(-c3ccc4c(c3)OCCO4)coc2c(CN2CCCCC2C)c1O (configuration not stated)	-4%	6%	-15%	31%	1.8µM*	1.5µM*
Cc1ccc(-n2ncc3c(SCc4cccnc4)ncnc32)c(C)c1	?	?	15%	?	16µM*	12µM*
CCCC(=O)N1CCCC(c2nc(-c3cccc(OC)c3)no2)C1 (configuration not stated)	-1%	?	2%	-19%	?	?
